Results reported in the supplement of paper PMC11732987, “Enantioselective OTUD7B fragment discovery through chemoproteomics screening and high-throughput optimisation” (Communications Chemistry, 2025).
A number with no mark means an inactive call.

Assays:
Assay in all cases: log2 ratio of Biotin-Ahx-Ub-VS probe labelling (fragment/DMSO); higher = less target engagement (more negative = stronger competition), active = hit call of the paper (q ≤ 0.05, log2 ratio ≤ -1)
Settings in all cases: compound concentration: 200 uM; treatment time: 3 h
[1] = molecular target: UniProt O00507
Summary of the method: (§1)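 HEK293T lysate (495 µg per sample, in Tris/CHAPS/IGEPAL buffer with protease inhibitors) was exposed in triplicate for 3 h to fragment at 200 µM or to vehicle, then to Biotin-Ahx-Ub-VS at 0.5 µM final for 1 h. Labelled DUBs were enriched on NeutrAvidin, digested with LysC and trypsin, and analysed by diaPASEF LC-MS/MS. Spectronaut label-free quantities were normalised to the global median, and values are average log2 ratios of fragment over vehicle from an unpaired t-test. Only proteins with ≥2 unique peptides were used.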

[2] = molecular target: UniProt P51784
Summary of the method: as §1

[3] = molecular target: T1, UniProt Q5T2D3
T1 sequence (whole entry): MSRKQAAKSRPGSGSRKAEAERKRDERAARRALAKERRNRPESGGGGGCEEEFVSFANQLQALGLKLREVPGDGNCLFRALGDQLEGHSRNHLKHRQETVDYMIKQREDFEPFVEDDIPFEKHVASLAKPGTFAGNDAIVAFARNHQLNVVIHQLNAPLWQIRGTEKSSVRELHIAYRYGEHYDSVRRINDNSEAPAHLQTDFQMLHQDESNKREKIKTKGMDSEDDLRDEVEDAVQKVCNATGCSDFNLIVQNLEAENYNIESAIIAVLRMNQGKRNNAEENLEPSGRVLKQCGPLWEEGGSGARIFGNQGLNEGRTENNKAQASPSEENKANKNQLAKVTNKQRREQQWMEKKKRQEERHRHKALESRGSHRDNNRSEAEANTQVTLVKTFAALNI
Summary of the method: as §1

[4] = molecular target: T2, UniProt Q8TE49
T2 sequence (whole entry): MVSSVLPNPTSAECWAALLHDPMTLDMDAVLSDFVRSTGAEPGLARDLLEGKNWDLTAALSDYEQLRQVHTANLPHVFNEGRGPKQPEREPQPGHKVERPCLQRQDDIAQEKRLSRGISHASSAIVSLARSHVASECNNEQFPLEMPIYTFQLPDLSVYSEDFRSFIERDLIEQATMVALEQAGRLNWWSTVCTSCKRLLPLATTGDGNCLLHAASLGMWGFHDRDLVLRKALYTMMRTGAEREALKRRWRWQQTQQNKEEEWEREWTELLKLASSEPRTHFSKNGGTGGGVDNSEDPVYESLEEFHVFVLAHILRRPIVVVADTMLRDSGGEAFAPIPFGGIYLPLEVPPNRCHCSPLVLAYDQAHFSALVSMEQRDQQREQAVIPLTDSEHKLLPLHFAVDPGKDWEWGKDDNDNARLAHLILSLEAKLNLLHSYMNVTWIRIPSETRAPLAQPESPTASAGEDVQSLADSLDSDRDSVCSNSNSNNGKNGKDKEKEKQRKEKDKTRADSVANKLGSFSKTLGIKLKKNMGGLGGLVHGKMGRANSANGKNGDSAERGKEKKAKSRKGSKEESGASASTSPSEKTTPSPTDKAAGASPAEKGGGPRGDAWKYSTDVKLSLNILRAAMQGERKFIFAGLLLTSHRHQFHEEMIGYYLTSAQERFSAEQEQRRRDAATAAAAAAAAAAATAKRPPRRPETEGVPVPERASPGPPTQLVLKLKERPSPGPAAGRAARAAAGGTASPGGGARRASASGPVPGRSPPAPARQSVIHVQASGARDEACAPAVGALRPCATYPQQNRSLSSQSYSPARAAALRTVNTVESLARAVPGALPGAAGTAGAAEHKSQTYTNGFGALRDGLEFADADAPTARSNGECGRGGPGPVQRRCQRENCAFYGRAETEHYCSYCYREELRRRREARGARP
Summary of the method: as §1

[5] = molecular target: T3, UniProt Q9P2H5
T3 sequence (whole entry): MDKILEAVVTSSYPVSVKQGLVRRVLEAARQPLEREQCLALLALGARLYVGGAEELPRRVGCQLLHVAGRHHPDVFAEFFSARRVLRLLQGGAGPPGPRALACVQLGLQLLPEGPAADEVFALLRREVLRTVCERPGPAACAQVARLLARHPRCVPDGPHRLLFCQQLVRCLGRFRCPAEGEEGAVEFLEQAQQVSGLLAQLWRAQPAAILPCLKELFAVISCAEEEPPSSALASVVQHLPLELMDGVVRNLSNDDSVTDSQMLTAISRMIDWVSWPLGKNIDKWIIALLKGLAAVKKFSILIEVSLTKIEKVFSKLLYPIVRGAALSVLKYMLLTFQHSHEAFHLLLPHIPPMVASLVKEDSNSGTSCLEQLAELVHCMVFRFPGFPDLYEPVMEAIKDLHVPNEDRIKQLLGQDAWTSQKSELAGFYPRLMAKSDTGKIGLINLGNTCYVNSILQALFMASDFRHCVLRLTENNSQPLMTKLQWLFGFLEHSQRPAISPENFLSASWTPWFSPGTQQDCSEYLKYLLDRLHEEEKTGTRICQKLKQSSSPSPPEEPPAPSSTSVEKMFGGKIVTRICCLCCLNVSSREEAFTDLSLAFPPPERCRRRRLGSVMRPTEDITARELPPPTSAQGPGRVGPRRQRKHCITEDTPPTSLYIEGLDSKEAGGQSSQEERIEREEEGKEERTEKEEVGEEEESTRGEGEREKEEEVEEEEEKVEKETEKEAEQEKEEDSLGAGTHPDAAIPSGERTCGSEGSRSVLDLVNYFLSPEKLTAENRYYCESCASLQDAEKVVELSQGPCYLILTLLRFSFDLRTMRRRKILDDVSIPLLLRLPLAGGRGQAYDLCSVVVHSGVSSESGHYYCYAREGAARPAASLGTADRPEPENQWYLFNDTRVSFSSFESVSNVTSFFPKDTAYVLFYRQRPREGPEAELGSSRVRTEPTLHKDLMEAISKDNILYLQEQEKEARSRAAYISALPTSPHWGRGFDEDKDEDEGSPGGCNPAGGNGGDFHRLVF
Summary of the method: as §1

[6] = molecular target: T4, UniProt Q9UGI0
T4 sequence (whole entry): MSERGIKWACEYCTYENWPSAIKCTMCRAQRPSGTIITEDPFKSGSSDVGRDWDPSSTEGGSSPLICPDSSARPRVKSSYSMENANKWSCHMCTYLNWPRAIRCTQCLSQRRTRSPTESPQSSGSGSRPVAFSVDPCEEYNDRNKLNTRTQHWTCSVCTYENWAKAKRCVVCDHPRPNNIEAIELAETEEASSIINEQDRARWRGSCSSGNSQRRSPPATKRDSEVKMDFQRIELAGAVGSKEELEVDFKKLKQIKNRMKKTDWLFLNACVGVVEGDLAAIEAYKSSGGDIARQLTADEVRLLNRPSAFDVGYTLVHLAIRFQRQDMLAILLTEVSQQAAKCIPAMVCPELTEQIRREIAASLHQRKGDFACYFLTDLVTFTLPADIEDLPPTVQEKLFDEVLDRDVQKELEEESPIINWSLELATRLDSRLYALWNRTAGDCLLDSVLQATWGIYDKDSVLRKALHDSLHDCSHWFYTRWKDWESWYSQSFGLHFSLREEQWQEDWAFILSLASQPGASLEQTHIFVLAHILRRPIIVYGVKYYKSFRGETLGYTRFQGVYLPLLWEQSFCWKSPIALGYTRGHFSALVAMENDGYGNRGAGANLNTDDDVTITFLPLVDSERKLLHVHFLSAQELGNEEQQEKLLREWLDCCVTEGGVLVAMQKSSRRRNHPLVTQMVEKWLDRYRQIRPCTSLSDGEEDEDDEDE
Summary of the method: as §1

[7] = molecular target: T5, YOD1 (UniProt Q5VVQ6)
T5 sequence (whole entry): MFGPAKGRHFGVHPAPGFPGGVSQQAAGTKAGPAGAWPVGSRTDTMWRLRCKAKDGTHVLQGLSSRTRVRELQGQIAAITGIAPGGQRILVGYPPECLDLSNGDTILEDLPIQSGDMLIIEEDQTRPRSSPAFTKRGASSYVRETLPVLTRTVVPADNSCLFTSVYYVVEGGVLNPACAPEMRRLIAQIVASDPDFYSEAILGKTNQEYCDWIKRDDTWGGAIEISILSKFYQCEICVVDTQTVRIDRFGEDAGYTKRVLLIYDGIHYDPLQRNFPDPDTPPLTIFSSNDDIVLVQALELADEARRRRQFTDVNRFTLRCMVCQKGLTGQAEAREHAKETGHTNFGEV
Summary of the method: as §1

Sequence of UniProt P51784 (P51784 whole entry): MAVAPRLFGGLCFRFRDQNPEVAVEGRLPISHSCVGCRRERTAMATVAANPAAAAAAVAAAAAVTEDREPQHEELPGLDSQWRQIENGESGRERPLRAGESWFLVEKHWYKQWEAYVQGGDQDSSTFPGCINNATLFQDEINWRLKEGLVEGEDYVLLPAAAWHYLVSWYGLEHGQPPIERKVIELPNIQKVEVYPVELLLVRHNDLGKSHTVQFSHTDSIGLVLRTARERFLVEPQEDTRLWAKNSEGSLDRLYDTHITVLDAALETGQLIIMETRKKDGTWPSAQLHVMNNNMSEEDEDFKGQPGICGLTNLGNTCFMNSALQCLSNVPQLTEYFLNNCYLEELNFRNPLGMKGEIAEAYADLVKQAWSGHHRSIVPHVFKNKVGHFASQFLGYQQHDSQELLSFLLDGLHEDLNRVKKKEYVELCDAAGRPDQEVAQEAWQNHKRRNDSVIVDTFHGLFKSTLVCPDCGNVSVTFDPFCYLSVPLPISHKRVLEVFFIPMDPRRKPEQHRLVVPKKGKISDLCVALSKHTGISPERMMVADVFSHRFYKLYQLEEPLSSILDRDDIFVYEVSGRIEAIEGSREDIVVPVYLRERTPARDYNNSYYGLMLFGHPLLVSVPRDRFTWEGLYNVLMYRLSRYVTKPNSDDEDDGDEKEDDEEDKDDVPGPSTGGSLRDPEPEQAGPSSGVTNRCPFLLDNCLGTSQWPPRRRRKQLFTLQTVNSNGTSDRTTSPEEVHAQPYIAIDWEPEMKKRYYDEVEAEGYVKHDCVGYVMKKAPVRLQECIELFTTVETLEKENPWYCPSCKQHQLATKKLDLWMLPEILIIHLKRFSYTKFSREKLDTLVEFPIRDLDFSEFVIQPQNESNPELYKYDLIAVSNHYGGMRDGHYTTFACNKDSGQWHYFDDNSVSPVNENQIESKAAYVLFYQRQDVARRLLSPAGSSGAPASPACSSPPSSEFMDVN
Sequence of UniProt O00507 (O00507 whole entry, the tested form may be a part): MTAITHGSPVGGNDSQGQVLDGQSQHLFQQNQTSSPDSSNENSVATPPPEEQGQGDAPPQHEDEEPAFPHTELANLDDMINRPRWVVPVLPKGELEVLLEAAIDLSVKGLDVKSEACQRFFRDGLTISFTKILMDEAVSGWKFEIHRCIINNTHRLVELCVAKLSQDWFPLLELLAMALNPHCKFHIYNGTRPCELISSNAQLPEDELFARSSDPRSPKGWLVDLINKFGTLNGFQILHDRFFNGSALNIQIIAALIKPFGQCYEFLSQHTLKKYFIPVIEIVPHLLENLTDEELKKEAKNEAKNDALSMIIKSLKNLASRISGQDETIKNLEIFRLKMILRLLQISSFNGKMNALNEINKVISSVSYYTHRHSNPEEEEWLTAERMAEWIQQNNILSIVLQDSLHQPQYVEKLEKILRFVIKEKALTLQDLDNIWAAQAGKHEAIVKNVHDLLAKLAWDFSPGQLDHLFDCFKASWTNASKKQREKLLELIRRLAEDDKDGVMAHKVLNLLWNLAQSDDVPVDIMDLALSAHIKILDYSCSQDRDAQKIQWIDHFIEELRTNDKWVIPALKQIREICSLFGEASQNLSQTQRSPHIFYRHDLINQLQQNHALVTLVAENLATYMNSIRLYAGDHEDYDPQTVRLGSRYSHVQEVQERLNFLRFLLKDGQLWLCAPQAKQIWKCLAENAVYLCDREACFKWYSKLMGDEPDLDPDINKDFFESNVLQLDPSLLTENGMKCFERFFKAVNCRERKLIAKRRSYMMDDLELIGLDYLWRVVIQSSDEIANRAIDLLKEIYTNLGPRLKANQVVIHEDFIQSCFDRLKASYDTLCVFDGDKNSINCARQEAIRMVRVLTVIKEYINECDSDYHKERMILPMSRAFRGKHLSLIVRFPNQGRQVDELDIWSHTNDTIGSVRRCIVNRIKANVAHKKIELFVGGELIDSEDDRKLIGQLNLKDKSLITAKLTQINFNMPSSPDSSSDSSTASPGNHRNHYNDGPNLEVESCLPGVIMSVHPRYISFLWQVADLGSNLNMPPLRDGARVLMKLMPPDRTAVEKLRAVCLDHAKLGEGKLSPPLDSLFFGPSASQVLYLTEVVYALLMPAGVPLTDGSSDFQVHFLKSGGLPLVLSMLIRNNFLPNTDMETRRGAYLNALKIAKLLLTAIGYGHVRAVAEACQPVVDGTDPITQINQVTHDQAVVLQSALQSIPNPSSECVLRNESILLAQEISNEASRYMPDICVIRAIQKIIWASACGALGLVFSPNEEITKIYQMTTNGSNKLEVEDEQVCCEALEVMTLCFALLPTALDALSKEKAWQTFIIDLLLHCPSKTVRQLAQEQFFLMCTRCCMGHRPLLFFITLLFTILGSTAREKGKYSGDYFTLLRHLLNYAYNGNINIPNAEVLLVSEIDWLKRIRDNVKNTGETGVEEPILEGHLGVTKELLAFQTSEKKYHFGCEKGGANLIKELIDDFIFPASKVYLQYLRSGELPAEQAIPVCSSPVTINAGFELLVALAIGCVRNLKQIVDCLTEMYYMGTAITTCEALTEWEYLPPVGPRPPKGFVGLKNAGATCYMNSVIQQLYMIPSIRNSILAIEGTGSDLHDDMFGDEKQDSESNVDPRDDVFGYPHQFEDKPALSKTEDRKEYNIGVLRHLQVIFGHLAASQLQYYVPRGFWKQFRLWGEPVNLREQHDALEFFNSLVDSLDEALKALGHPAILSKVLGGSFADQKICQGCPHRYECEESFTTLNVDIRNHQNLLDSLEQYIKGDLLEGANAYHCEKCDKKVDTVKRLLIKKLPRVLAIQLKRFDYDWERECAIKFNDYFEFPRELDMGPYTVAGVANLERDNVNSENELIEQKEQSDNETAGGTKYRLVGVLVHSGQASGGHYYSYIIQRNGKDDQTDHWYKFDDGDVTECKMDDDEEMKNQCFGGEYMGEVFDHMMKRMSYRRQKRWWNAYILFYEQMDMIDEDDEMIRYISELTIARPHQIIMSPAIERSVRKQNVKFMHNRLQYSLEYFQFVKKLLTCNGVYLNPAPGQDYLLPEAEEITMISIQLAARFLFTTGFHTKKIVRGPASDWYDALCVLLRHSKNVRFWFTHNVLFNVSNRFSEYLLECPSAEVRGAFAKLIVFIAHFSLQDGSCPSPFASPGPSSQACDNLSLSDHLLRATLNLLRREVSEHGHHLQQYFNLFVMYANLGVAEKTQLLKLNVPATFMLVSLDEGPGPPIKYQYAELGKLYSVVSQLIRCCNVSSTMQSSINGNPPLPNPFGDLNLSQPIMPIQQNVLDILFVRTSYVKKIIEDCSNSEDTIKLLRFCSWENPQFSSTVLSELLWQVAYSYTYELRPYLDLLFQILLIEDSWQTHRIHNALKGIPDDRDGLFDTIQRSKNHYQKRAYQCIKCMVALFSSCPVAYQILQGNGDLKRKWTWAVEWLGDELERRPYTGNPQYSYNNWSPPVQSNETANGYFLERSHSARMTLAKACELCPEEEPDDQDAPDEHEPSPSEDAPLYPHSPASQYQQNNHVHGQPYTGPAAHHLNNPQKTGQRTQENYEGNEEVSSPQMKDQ

| SMILES | log2 ratio of Biotin-Ahx-Ub-VS probe labelling [1] | log2 ratio of Biotin-Ahx-Ub-VS probe labelling [2] | log2 ratio of Biotin-Ahx-Ub-VS probe labelling [3] | log2 ratio of Biotin-Ahx-Ub-VS probe labelling [4] | log2 ratio of Biotin-Ahx-Ub-VS probe labelling [5] | log2 ratio of Biotin-Ahx-Ub-VS probe labelling [6] | log2 ratio of Biotin-Ahx-Ub-VS probe labelling [7] |
| --- | --- | --- | --- | --- | --- | --- | --- |
| CCc1c[nH]c(CNC(=O)CCl)n1.Cl | -0.772 | -0.123 | -0.363 | -0.324 | -0.147 | -0.736 | -0.491 |
| O=C(CCl)N1CCCCCC1c1ncon1 (stereo not drawn) | -0.0474 | -0.00586 | -0.23 | -0.401 | -0.21 | -0.661 | 0.022 |
| Cc1n[nH]c2c1CN(C(=O)CCl)CC2 | -0.966 | -0.554 | -0.696 | -1.43 (active) | -0.801 | -1.32 (active) | -0.674 |
| CCC(NC(=O)CCl)c1ccc(Cl)cc1 (stereo not drawn) | 0.32 | 0.0791 | -0.182 | -0.735 | -0.319 | -0.279 | 0.188 |
| O=C(CCl)N1CCc2nc[nH]c2C1c1ccc(Cl)cc1 (stereo not drawn) | -0.893 | 0.194 | -0.0219 | -1.15 (active) | -0.000874 | -1.05 (active) | -0.117 |
| Cl.O=C(CCl)NCCN1CCc2ccccc21 | -0.631 | -0.722 | -0.805 | -0.934 | -0.844 | -0.971 | -0.814 |
| Cc1ccc(C(=O)NCCNC(=O)CCl)cc1 | -0.256 | 0.00304 | -0.199 | -0.373 | -0.35 | -0.456 | -0.0895 |
| Cc1ccc(-c2nnc(C)[nH]2)c(NC(=O)CCl)c1 | -0.0161 | 0.126 | -0.148 | -0.185 | 0.245 | -0.97 | -0.102 |
| Cc1ccn2cc(CNC(=O)CCl)nc2c1.Cl | 0.237 | -0.0387 | -0.599 | -0.359 | -0.141 | -0.262 | 0.0926 |
| Cc1cc(Cl)ccc1NC(=O)CCl | 0.519 | -0.115 | -0.142 | -0.396 | -0.193 | -0.477 | -0.175 |
| O=C(CCl)NCCc1ccc(F)cc1 | -0.114 | 0.00457 | 0.0738 | -0.0633 | 0.297 | -0.491 | 0.0794 |
| O=C(CCl)N[C@H]1CCS(=O)(=O)c2ccccc21 | -0.141 | -0.134 | -0.0599 | -0.609 | -0.0511 | -0.158 | 0.0852 |
| Cl.Cn1nc2c(c1CNC(=O)CCl)CCCC2 | 0.0971 | 0.0528 | -0.274 | -0.529 | -0.23 | -0.319 | -0.144 |
| C#Cc1cccc(NC(=O)CCl)c1 | 0.0122 | -0.102 | -0.121 | -0.872 | -0.252 | -1.01 (active) | 0.0347 |
| Cl.O=C(CCl)N1CCC(Cc2nccs2)C1 (stereo not drawn) | -0.185 | 0.0118 | -0.239 | -0.308 | -0.239 | -0.507 | -0.104 |
| O=C(CCl)NCCC1COCCO1 (stereo not drawn) | -0.31 | 0.182 | -0.163 | -0.547 | -0.0395 | -0.194 | -0.308 |
| CCN(C(=O)CCl)C1CCS(=O)(=O)C1 (stereo not drawn) | 0.545 | -0.0519 | 0.00795 | -0.222 | -0.211 | -0.289 | 0.133 |
| O=C(CCl)N1CCCC1c1ccsc1 (stereo not drawn) | -0.118 | -0.115 | -0.188 | -0.72 | -0.412 | -1.53 (active) | 0.14 |
| O=C(CCl)N1CCC(S(=O)(=O)c2ccc(F)cc2)CC1 | 0.0377 | -0.0572 | -0.0766 | -0.856 | -0.104 | -0.887 | 0.119 |
